FMDV inh: blocks foot and mouth disease virus; FMDV antiviral cell-based qHTS; Potency, µM (doses to about 57.9 µM), for inactives: at the top dose activity change, negative = inhibition, most hits filed as inhibitors; actives 1.2% (n = 410,000); AID 1159524; calls by dose curve; tested in HEK293T cells; also: read-out not given here; potency is read from the fitted curve at half-maximal effect; % is scaled to controls: 0 for no effect and ±100 for the full control effect; nearly all actives have a fitted effect of over 45% in size
MARV entry inh: blocks Marburg virus binding to or entry into cells; Potency, µM (highest dose often 37.8 µM), inactives show at the top dose activity change, negative = inhibition, actives largely listed as inhibitors; Marburg virus pseudotyped entry inhibition, cell reporter; actives 1.8% (n = 300,000); calls by dose curve; tested in HEK293 cells; also: potency is read from the fitted curve at half-maximal effect; % is scaled to controls: 0 for no effect and ±100 for the full control effect
LASV entry inh: inhibitors of Lassa virus binding or cell entry | Lassa virus pseudotype entry inhibition, cell reporter | Potency, µM (highest dose often 37.9 µM), for inactives: top-dose activity change, negative = inhibition, actives largely listed as inhibitors | actives 1.2% (n = 300,000) | AID 540256; calls by dose curve; tested in HEK293 cells; also: potency is read from the fitted curve at half-maximal effect; % is scaled to controls: 0 for no effect and ±100 for the full control effect; nearly all actives have a fitted effect of over 50% in size
HCV inhibitor: HCV inhibition; Huh7.5.1 HCVcc-Cre infection, luciferase reporter, 44 h; Potency, µM (top dose mostly 41.8 µM), inactives show at the highest dose activity change, negative = inhibition, most hits filed as inhibitors; AID 651820; actives 3.4% (n = 340,000); active = well fitted inhibition curve with a large enough effect; inconclusive = small, poorly fitted or top-dose-only effect, or another doubt; inactive = no such curve, though single readings can be large or run the other way; also: potency is read from the fitted curve at half-maximal effect; % is scaled to controls: 0 for no effect and ±100 for the full control effect
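Luciferase read-out (15 sec integration) after a 15 min room-temperature substrate step quantifies HCVcc-Cre infection. Cells, 1,000 per well, had compound added 4 h post-plating, then virus at ~0.5 moi, and were cultured 44 h.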
CHX counter: affects cycloheximide protein synthesis inhibition readout, counter-screen; cell reporter, cycloheximide protein synthesis inhibition counterscreen; max response, %; actives 12% (n = 300,000); AID 2314; in the data active = max response mostly above about 13%, no sharp cut-off; inactive = mostly below about 14%; also: read at 38.3 µM for the half of the compounds with a filed dose; 0% is about no effect
Shiga toxin inh: blocks Shiga toxin action in Vero cells; Vero cells, Shiga toxin protein synthesis inhibition reporter; inhibition, % at 38.7 µM; actives 9.2% (n = 290,000); AID 2315; in the data active = inhibition mostly above about 28%, no sharp cut-off; inactive = mostly below about 43%; also: 0% is about no effect
An asterisk follows results filed as active; ? = inconclusive; . = no result shown; [ ] = dose if it differs, or a comment. The list is not random: actives were taken first. Their share in the collection is about 13%.

SMILES	FMDV inh	MARV entry inh	LASV entry inh	HCV inhibitor	CHX counter	Shiga toxin inh
O=C(N/N=C/c1cc(Br)ccc1O)c1ccncc1	18%	2.8µM*	?	?	8	-3
O=C1N(Cc2cccnc2)C[C@@H]2C[C@@H](c3cccc(OC4CCCC4)c3)N3CCC[C@@]123	13%	21%[46.1 µM]	3%[46.1 µM]	13µM*	1	-17
COc1ccc2[nH]c3c(c2c1)CCN1C(=O)C(CC(=O)NC/C=C(\C)CCC=C(C)C)C[C@H](C(=O)N2CCOCC2)[C@@]31CCC1CCCC1 (stereo partly specified)	-7%	-3%	.	2.5µM*	.	.
NC(=O)c1sc2nc(-c3ccccc3)ccc2c1N	67%	.	.	9%	35*	97*
CCN1CCN(c2ccc(S(=O)(=O)N3CCCCC3)cc2NC(=O)c2ccc([N+](=O)[O-])s2)CC1	-28%	?	?	35µM*	.	.
COc1ccccc1CC(=O)Nc1ccc(-c2nnc(-c3ccco3)o2)cc1	-20%	-25%	-21%	?	24*	47
O=C(COc1ccc2ccc(=O)oc2c1)Nc1nccs1	41%	.	.	1%	64*	68*
CC(=O)c1ccc(-c2cccs2)s1	0%	13%[46.1 µM]	16%[46.1 µM]	10%	24*	36*
CC(=O)Nc1ccc2nc(-c3ccc(Br)o3)[nH]c2c1	56%	4%	?	-5%	55*	58*
COc1ccc(C2CC(c3ccc4ccccc4c3)=NN2C(=O)COC(=O)C2CCC(=O)N2)cc1 (stereo unspecified)	16%	?	?	-23%	47*	127*
O=C(O)C1CC(c2ccccc2)=Nc2ccccc2S1 (stereo unspecified)	55%	7%[46.1 µM]	-1%	4%	58*	72*
O=C(Cn1c(=O)c(C(F)(F)F)nc2ccccc21)N1CCC2(CC1)OCCO2	14%	-1%	-3%	20%	5	8
O=C(CCCc1c[nH]c2ccccc12)NCc1ccccc1F	24%	-19%[46.1 µM]	7.9µM*	-24%	-6	24
Cc1ccc(C)c(NC(=O)C(Sc2ncnc3ccccc23)c2ccccc2)c1 (stereo unspecified)	-13%	-12%	0%	?	5	-3
CC(=O)OC1(C)CC(C)C(=O)C(C(O)CC2CC(=O)NC(=O)C2)C1 (stereo unspecified)	?	.	.	0.5µM*	.	.
Cc1cc(NC(c2ccc(Cl)cc2)c2ccc3cccnc3c2O)no1 (stereo unspecified)	-19%	?	?	2.5µM*	-1	-19
Cc1ccc(CSc2cn(CC(=O)N3CCCCCC3)c3ccccc23)cc1	13%	.	8.9µM*	.	.	.
C[C@@H]1CN([C@H](C)CO)C(=O)CCCn2nncc2CO[C@@H]1CN(C)C(=O)Nc1ccc(N2CCN(C)CC2)cc1	6%	.	.	.	.	.
CC(=O)c1cc2c(=O)c3cc(C)ccc3oc2nc1C	32%	0%	?	6%	30*	121*
CC12CCC(c3c(C(=O)Nc4nccs4)nn(-c4ccccc4)c31)C2(C)C (stereo unspecified)	?	?	-3%	-15%	5	17
COc1ccc(C(=O)NCc2ccc(N3CCN(C(=O)OC(C)(C)C)CC3)cc2)cc1	?	?	-14%	?	15	25
CC(C)C(=O)O/N=C(\N)c1ccccn1	30%	?	9%	5%	8	22
COc1cc(C(=S)N2CCOCC2)ccc1OC(=O)c1ccccc1	-11%	.	.	0%	4	10
CCCNS(=O)(=O)c1ccc(OCC(=O)N2CCN(Cc3ccc4c(c3)OCO4)CC2)c(C)c1	-21%	?	?	7.9µM*	.	.
CCCC(=O)Nc1cccc(-c2cn3cccnc3n2)c1	8%	?	?	2%	23*	37
SMILES	FMDV inh	MARV entry inh	LASV entry inh	HCV inhibitor	CHX counter	Shiga toxin inh
O=C(N/N=C/c1c(Cl)cccc1Cl)c1ccc(-n2cnnn2)cc1	8%	.	.	-6%	.	.
CC(C)[C@H]1c2ccc(F)cc2CC[C@@]1(CCN(C)CCCc1nc2ccccc2[nH]1)OC(=O)C1CC1	0%	.	.	.	-10	-25
CCN(CC(=O)Nc1c(F)cccc1F)C(=O)CSc1nc2ccccc2o1	3%	-15%[46.1 µM]	-14%	-11%	.	.
O=C(Cc1cn2ccsc2n1)OCc1ccccc1	15%	7.1µM*	5µM*	8%	27*	62*
CC[n+]1ccc(C)c2cc(S(=O)C(F)(F)F)ccc21 (stereo unspecified)	-6%	-13%	0%	-21%	-4	-10
COc1cccc(NC(=O)C(=O)NCCc2sc(-c3cccc(C)c3)nc2C)c1	36%	.	0%[46.1 µM]	.	.	.
COc1ccc(OCC(=O)N/N=C(\C)c2ccc(OC)cc2)cc1	0%	-21%[46.1 µM]	?	8%	20	-3
O=C(Nc1ccc(-c2nc3ccccc3o2)cc1)c1ccc(N2CCOCC2)c([N+](=O)[O-])c1	?	?	-17%	?	8.5*	24
COc1cc(-c2nnc(-c3cccs3)o2)cc(OC)c1OC	11%	-24%	-14%	?	2	16
COC(=O)C[C@@H]1CC[C@@H](NC(=O)NC2CCCC2)[C@@H](CO)O1	-8%	.	.	.	.	.
CC(CN(C)Cc1ccccc1)OC(=O)C1COc2ccccc2O1 (stereo unspecified)	0%	-3%	.	3%	21	3
Cn1nccc1NC(=O)Nc1cccc(Cl)c1	25%	-7%[46.1 µM]	-1%[46.1 µM]	5%	-2	-1
CC(=O)NC(O)C(=O)c1ccccc1 (stereo unspecified)	36%	-2%	18%	7%	-3	38
CCCCCCCCN1C(=O)[C@H](CC(=O)N2CCCC2)C[C@@]2(C(=O)OC)CC(C)(C)CC=C12	-26%	.	.	.	.	.
NC(=O)c1ccc(NCC2COc3ccccc3O2)c([N+](=O)[O-])c1 (stereo unspecified)	9%	0%	?	-2%	33*	29
CCCCNC(=S)Nc1ccc(Cl)cc1	56%	-25%	3%	0%	16	45*
CC(C)(C)NC(=O)CSc1nc2ccc(NC(=O)CSc3nnc(N)s3)cc2s1	28µM*	?	3%	13µM*	-7	-17
CCOC(=O)C(=Cc1ccc(-c2ccsc2C(=O)OC)o1)C(=O)OCC	32µM*	-11%	7%	?	-2	-6
CCOc1ccc(-n2c(SCC(=O)Nc3ccc4c(c3)OCCO4)nc3c(c2=O)SCC3)cc1	5%	0%	-11%	?	-3	-18
CCOC(=O)c1c(NC(=O)COC(=O)CC(NC(C)=O)c2ccccc2)sc(C(=O)NC)c1C (stereo unspecified)	5%	-8%	10%	10µM*	.	.
COc1cccc(-c2ccc3nnc(SCC(=O)N4CCOCC4)n3n2)c1	-9%	4%	17%	1%	.	.
CCOC(=O)C1CCN(C(=O)C2CCN(C3=NS(=O)(=O)C(c4ccc(C)c(C)c4)=C3C)CC2)CC1	0%	13%[46.1 µM]	.	.	.	.
O=C(CSc1ccc(F)cc1)Nc1ccc(N2CCOCC2)c(Cl)c1	2%	12%	?	.	20	26
Cc1ccc(S(=O)(=O)Nc2ccc3c(c2)CCCN3C(=O)c2cccs2)cc1C	-4%	.	?	.	.	.
C[C@H](NC[C@H](O)CP(=O)(O)Cc1ccccc1)c1ccc(Cl)c(Cl)c1	-7%	.	.	.	.	.

Screening data as filed in PubChem BioAssay.
